Where “and” joins values, the source holds several entries; their conditions need not be identical. Identical values can stand only once. Inconclusive results are not listed. Where a call stands in place of a potency, no number is given. Calls of active or inactive are those of the source. Unless noted, calls follow the shape of the dose curve; as a rule, active = well fitted curve in the direction sought with a large enough effect; inconclusive = small, poorly fitted or top-dose-only effect, or another doubt; inactive = no such curve, though single readings can be large; an effect the other way counts as inactive or inconclusive.
How the values were obtained:
[1] = Cell Viability - SK-N-SH (AID 435; calls by dose curve;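 also: potency is read from the fitted curve at half-maximal effect; compound exposure lasted 40 h at 37 °C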); details: SK-N-SH neuroblastoma cell viability qHTS
Procedure, shortened: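 SK-N-SH human neuroblastoma cells (1500/well) were exposed to compounds in complete medium for 40 h at 37 °C, and intracellular ATP was then measured by CellTiter-Glo luminescence. AC50 was taken from Hill fits, normalized to DMSO and 100 uM tamoxifen.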

[2] = Cell Viability - LYMP2-001 (AID 921); details: LYMP2-001 lymphoblastoid cell viability; series mostly up to 92.2 µM; also: nearly all actives have a fitted effect of over 70% in size
Procedure, shortened: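 Human lymphoblastoid cells (Coriell), 2500 per well, were preincubated 5 hr at 37 C, then exposed to compounds in complete medium for 24 hr at 37 C. Cellular ATP was read by CellTiter-Glo luminescence; AC50 from Hill fits of concentration-response data.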

[3] = Cell Viability - LYMP2-014 (AID 983); details: LYMP2-014 lymphoblastoid cells, viability qHTS; series mostly up to 92.2 µM; also: nearly all actives have a fitted effect of over 50% in size
Procedure, shortened: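 2500 cells/well, 5 hr 37 C; cpd 24 hr 37 C, complete medium; CellTiter-Glo 30 min RT, luminescence; ATP loss = toxicity; AC50 via Hill eqn; tetraoctylammonium bromide positive control.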

[4] = Cell Viability - LYMP2-020 (AID 986); details: series mostly up to 92.2 µM; also: nearly all actives have a fitted effect of over 55% in size
Procedure, shortened: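 qHTS, 2500 cells/well; 5 hr then 24 hr compound exposure, 37 C; CellTiter-Glo luminescence after 30 min RT; ATP decrease taken as cytotoxicity; AC50 via Hill equation; tetraoctylammonium bromide positive control.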

[5] = Cell Viability - LYMP1-002 - Assay at 24 hr (AID 993); details: LYMP1-002 lymphoblastoid cells viability; series mostly up to 92.2 µM
Procedure, shortened: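 CellTiter-Glo luminescence (intracellular ATP) after 24 h compound exposure, 37 C, in LYMP1-002 human lymphoblastoid cells; decreased ATP taken as cytotoxicity. AC50 from standard Hill fit of concentration-response curves.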

[6] = target: Glucocorticoid receptor (Homo sapiens) (UniProt P04150); assay: qHTS assay for small molecule antagonists of glucocorticoid receptor signaling (AID 588533; active = well fitted inhibition curve with a large enough effect in the signal ratio, with a control signal flat, not every such curve was filed as active; the % refers to the signal ratio;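 also: cells stimulated with 2 nM dexamethasone as agonist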); details: HeLa MMTV-bla, GRE beta-lactamase ratio, antagonist mode, 18 h; series mostly up to 76.8 µM
Procedure, shortened: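 Antagonist-mode qHTS: compound titrations added to GRE-bla HeLa cells, then dexamethasone 2 nM final; 18 h, 37 C. CCF4 FRET fluorescence normalized to dexamethasone and DMSO; IC50 from Hill fit.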

[7] = qHTS assay for small molecule antagonists of peroxisome proliferator-activated receptor delta signaling (AID 588535; active = well fitted inhibition curve with a large enough effect in the signal ratio, with a control signal flat, not every such curve was filed as active; the % refers to the signal ratio;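 as to max response: cells co-treated with a PPAR-delta agonist as stimulator during compound exposure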); details: HEK293T PPARd-UAS-bla, beta-lactamase FRET ratio, 18 h; 460 nm channel
Procedure, shortened: (§1)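 Antagonist-mode qHTS using GeneBLAzer PPAR-delta-UAS-bla HEK293T cells; compound exposure 18 hrs at 37 C over a titration. Ratiometric CCF4 fluorescence at 460/530 nm; concentration-response points fitted to the Hill equation.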

[8] = target: Peroxisome proliferator-activated receptor delta (Homo sapiens) (UniProt Q03181); assay: as above; details: HEK293T PPARd-UAS-bla, beta-lactamase FRET ratio, 18 h; series mostly up to 76.7 µM
Procedure, shortened: as §1

[9] = target: Peroxisome proliferator-activated receptor gamma (Homo sapiens) (UniProt P37231); assay: qHTS assay for small molecule antagonists of peroxisome proliferator-activated receptor gamma signaling (AID 588537; active = well fitted inhibition curve with a large enough effect in the signal ratio, with a control signal flat, not every such curve was filed as active; the % refers to the signal ratio;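 also: reporter cells co-stimulated with 50 nM rosiglitazone agonist during compound treatment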); details: HEK293 PPARg-UAS-bla, beta-lactamase ratio, antagonist mode; series mostly up to 76.8 µM
Procedure, shortened: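 Cell-based beta-lactamase assay; GW9662 served as the antagonist control. Stimulation used rosiglitazone, final 50 nM, 16 h, 37 C.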

[10] = qHTS assay for small molecule agonists of the antioxidant response element (ARE) signaling pathway (AID 651741; active = well fitted activation curve with a large enough effect in the signal ratio; the % refers to the signal ratio); details: HepG2 ARE-bla reporter, beta-lactamase FRET ratio, 16 h; series mostly up to 96 µM
Procedure, shortened: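 Agonist activity is measured as ARE-driven beta-lactamase expression in a stable HepG2 reporter line, using 16 h compound treatment at 37 C and a FRET substrate fluorescence readout after 2 h.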

[11] = qHTS assay for small molecule activators of the nuclear factor-kappa B (NF-kB) signaling pathway (AID 651749; active = well fitted activation curve with a large enough effect in the signal ratio; the % refers to the signal ratio); details: NF-kB-bla ME-180 cells, beta-lactamase FRET ratio, 16 h; stronger effect = higher value
Procedure, shortened: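 FRET-based beta-lactamase detection in ME-180 cells reports NF-kB response-element-driven transcription following overnight (16 hr) compound treatment.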

[12] = target: Glutathione peroxidase 1 (Homo sapiens) (UniProt P07203); assay: Primary qHTS Assay for Inhibitors of Recombinant Selenoprotein Glutathione Peroxidase 1 (GPX1) (AID 1845191); details: recombinant GPX1, GR-coupled NADPH fluorescence, 15 min; series mostly up to 48.8 µM; also: nearly all actives have a fitted effect of over 65% in size; also: potency is read from the fitted curve at half-maximal effect
Procedure, shortened: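 NADPH consumption tracked by fluorescence at 340/450 nm between t=0 and t=15 min, room temperature. Final mix: 10 nM GPX1, 100 nM glutathione reductase, 1 mM GSH, 0.5 mM NADPH, 0.5 mM cumene hydroperoxide, 0.01% BSA; 30 min compound–enzyme preincubation.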

[13] = target: Phospholipid hydroperoxide glutathione peroxidase GPX4 (Homo sapiens) (UniProt P36969); assay: Primary qHTS Assay for Inhibitors of Recombinant Selenoprotein Glutathione Peroxidase 4 (GPX4) (AID 1845192); details: recombinant GPX4, GR-coupled NADPH fluorescence, 15 min; series mostly up to 50 µM; also: nearly all actives have a fitted effect of over 65% in size; also: potency is read from the fitted curve at half-maximal effect
Procedure, shortened: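 NADPH consumption followed by fluorescence at 340/450 nm, t=0 and after 15 min at room temperature. Reaction started with cumene hydroperoxide (0.5 mM final) after 30 min compound–GPX4 preincubation; final 200 nM GPX4, 100 nM GR, 1 mM GSH, 0.5 mM NADPH.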

[14] = qHTS profiling for inhibitors of Plasmodium falciparum proliferation (AID 504749); also: potency is read from the fitted curve at half-maximal effect; as to all read-outs here: nearly all actives have a fitted effect of over 60% in size; details: P. falciparum in erythrocytes, SYBR Green DNA, 72 h; for activity, negative = inhibition: at 28.7 µM (top of the series)
Procedure, shortened: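 In a 72 h erythrocytic culture (37 C, humidified, 5% CO2) at 2.5% hematocrit and 0.3% starting parasitemia, compounds were tested; SYBR Green I in detergent lysis buffer stained parasite DNA overnight.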

[15] = Cellular Toxicity (caspase-3) BJ (AID 658); details: BJ fibroblasts, luminescence, normalized: DMSO 0%, staurosporine 100%; series mostly up to 91.7 µM;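 also: cells exposed to compound for 16 hours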
Procedure, shortened: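 Caspase-Glo 3/7 luminescence, read 1 hr after reagent at room temperature, in normal BJ fibroblasts exposed 16 hours at 37 °C. AC50 values from Hill-equation concentration-response, scaled between DMSO basal and 10 uM staurosporine as 100%.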

[16] = Cell Viability - LYMP2-005 (AID 967); details: LYMP2-005 lymphoblastoid cell viability; series mostly up to 92.2 µM
Procedure, shortened: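 CellTiter-Glo luminescence (cellular ATP) read-out; LYMP2-005 lymphoblastoid cells, 2500/well, 5 h pre-incubation, then 24 h compound exposure at 37 C in complete medium. Tetraoctylammonium bromide positive control; AC50 by standard Hill fit.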

[17] = qHTS assay to identify small molecules that stimulate interleukin-8 (IL-8) secretion (AID 651758; active = well fitted activation curve with a large enough effect in the signal ratio; the % refers to the signal ratio); details: HTRF ratio (665/615); series mostly up to 92.2 µM
Procedure, shortened: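 Secreted IL-8 measured homogeneously by TR-FRET (two labelled anti-IL-8 antibodies, 1-3 h at room temperature) after a 16 h, 37 C compound treatment of THP-1 cells at 2000 cells/well.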

Glutathione peroxidase 1 (Homo sapiens), sequence (P07203 whole entry, looked up): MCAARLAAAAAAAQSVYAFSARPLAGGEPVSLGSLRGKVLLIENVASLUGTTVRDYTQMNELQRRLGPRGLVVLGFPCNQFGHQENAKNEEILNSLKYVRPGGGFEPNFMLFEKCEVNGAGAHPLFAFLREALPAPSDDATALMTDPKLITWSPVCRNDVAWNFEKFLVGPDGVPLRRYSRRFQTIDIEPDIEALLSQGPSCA
Phospholipid hydroperoxide glutathione peroxidase GPX4 (Homo sapiens), sequence (P36969 whole entry, looked up): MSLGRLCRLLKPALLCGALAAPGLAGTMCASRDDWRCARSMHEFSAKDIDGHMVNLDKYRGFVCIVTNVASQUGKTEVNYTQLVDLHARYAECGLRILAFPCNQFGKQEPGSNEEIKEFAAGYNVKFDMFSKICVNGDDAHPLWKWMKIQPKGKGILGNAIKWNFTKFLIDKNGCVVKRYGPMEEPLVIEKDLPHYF
Peroxisome proliferator-activated receptor delta (Homo sapiens), sequence (Q03181 whole entry, looked up): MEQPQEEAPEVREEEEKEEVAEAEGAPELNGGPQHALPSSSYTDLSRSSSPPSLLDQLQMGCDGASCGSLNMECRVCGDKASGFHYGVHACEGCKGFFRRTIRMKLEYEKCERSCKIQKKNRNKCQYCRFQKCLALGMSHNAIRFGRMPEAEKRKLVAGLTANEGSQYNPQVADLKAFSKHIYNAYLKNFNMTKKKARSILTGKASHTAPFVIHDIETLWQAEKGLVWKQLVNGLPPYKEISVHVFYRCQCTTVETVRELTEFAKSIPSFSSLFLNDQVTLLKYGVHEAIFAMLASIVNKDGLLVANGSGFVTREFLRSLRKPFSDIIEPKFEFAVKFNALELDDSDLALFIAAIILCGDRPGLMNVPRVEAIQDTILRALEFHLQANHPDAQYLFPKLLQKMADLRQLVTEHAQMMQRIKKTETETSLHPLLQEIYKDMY
Glucocorticoid receptor (Homo sapiens), sequence (P04150 whole entry, looked up): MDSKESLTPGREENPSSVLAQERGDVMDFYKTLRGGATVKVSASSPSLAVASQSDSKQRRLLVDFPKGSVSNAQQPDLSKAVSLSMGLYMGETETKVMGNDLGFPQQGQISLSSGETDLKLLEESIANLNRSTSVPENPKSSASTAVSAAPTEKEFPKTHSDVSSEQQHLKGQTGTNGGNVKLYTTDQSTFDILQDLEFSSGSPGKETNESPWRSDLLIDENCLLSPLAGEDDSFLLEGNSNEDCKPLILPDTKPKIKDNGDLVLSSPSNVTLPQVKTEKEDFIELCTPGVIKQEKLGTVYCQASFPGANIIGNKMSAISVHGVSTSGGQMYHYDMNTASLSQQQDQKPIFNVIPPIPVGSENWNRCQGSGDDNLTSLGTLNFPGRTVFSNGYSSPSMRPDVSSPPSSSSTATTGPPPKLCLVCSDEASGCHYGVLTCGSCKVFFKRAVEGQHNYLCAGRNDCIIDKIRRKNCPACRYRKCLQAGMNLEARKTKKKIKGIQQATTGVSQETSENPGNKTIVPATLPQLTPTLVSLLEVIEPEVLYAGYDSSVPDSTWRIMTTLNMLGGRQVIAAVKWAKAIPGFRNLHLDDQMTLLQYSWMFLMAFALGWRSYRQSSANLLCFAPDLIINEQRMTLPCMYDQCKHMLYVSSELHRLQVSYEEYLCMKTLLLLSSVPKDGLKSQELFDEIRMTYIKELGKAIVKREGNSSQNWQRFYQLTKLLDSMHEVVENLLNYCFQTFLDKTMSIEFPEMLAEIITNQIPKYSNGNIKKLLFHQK
Peroxisome proliferator-activated receptor gamma (Homo sapiens), sequence (P37231 whole entry, looked up): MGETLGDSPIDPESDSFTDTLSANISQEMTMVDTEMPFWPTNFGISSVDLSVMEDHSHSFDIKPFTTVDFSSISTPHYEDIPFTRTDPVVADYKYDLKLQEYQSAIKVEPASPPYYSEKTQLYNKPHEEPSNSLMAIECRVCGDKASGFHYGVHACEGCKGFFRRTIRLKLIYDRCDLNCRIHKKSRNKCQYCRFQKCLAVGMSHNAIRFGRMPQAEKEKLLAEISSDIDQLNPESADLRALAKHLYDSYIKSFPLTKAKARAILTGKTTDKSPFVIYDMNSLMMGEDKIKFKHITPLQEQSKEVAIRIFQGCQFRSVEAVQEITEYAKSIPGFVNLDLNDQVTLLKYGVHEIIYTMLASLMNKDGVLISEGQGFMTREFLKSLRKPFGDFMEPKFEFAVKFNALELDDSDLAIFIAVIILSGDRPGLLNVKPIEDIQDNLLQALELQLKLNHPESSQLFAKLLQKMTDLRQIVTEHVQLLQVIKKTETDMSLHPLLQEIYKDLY

## O=C(O)c1ccccc1C(c1ccc(O)cc1)c1ccc(O)cc1
[1]
  Potency: > 92 µM (inactive)
[2]
  Potency: inactive
[3]
  Potency: inactive
[4]
  Potency: inactive
[5]
  Potency: inactive
[6]
  Potency: inactive
[7]
  max response: 8.38% and 8.06%
[8]
  Potency: inactive
[9]
  outcome: inactive
[10]
  Potency: inactive
[11]
  activation: -1.81% (inactive) and -6.43% (inactive)
[12]
  Potency: inactive
[13]
  Potency: inactive

## CCC(=O)O[C@@H](OP(=O)(CCCCc1ccccc1)CC(=O)N1C[C@H](C2CCCCC2)C[C@H]1C(=O)O)C(C)C (some centres not stated)
[12]
  activity, negative = inhibition: 2.57% [at 9.52 µM] (inactive)
[14]; parasite line A
  activity, negative = inhibition: -6.06% (inactive)
[14]; parasite line B
  activity, negative = inhibition: -3.37% (inactive)

## CC1CCC(C(C)C)C(OC(=O)c2ccccc2O)C1 (configuration not stated)
[12]
  Potency: inactive
[13]
  Potency: inactive
[14]; parasite line A
  activity, negative = inhibition: -1.98% (inactive)
[14]; parasite line B
  activity, negative = inhibition: 8.37% (inactive)

## c1ccc2scnc2c1
[1]
  Potency: > 92 µM (inactive)
[15]
  outcome: inactive
[16]
  Potency: inactive
[5]
  Potency: inactive
[6]
  Potency: inactive
[7]
  max response: 3.24%
[8]
  Potency: inactive
[9]
  outcome: inactive
[11]
  activation: -1.1% (inactive)
[17]
  Potency: inactive
[12]
  Potency: inactive
[13]
  Potency: inactive

## COc1cc2c(c(OC)c1OC)-c1c(cc3c(c1OC)OCO3)C[C@H](C)[C@@](C)(O)C2
[12]
  Potency: inactive
[13]
  Potency: inactive

## CC(C)NC(=O)C1CCC(n2c(NC(=O)c3ccc(F)cc3)nc3ccc(CN4CCC(C(C)(C)O)CC4)cc32)CC1 (configuration not stated)
[12]
  Potency: inactive
[13]
  Potency: inactive

## CCN(CC)CCS(=O)(=O)[C@@H]1CCN2C(=O)c3coc(n3)CC(=O)C[C@H](O)/C=C(C)/C=C/CNC(=O)/C=C/[C@@H](C)[C@@H](C(C)C)OC(=O)[C@@H]12
[12]
  Potency: inactive
[13]
  Potency: 6.31 µM (active)

## Cc1cc(CC(C)CC(C)(C)C)n(O)c(=O)c1 (configuration not stated)
[12]
  Potency: inactive
[14]; parasite line A
  Potency: 1.78 µM (active)
[14]; parasite line B
  Potency: 1 µM (active)

## CC(C)CN(C[C@@H](OP(=O)(O)O)[C@H](Cc1ccccc1)NC(=O)O[C@@H]1CCOC1)S(=O)(=O)c1ccc(N)cc1
[12]
  Potency: inactive
[14]; parasite line A
  activity, negative = inhibition: -4.75% (inactive)
[14]; parasite line B
  activity, negative = inhibition: 9.93% (inactive)

## CO/N=C(/C(=O)N[C@@H]1C(=O)N2C(C(=O)O)=CCS[C@H]12)c1csc(N)n1
[12]
  Potency: 10.1 µM (active)
[14]; parasite line A
  activity, negative = inhibition: 1.12% (inactive)
[14]; parasite line B
  activity, negative = inhibition: 9.16% (inactive)

## CCCCCCCCCCCCCCCC(=O)OCC(O)C1OC(=O)C(O)=C1O (configuration not stated)
[12]
  Potency: inactive
[13]
  Potency: 7.08 µM (active)

## CCC(C)n1ncn(-c2ccc(N3CCN(c4ccc(OCC5COC(Cn6cncn6)(c6ccc(Cl)cc6Cl)O5)cc4)CC3)cc2)c1=O (configuration not stated)
[12]
  Potency: inactive
[13]
  Potency: inactive
[14]; parasite line A
  activity, negative = inhibition: 0.495% (inactive)
[14]; parasite line B
  activity, negative = inhibition: -11% (inactive)

## O=C(Nc1ccc(-c2ccnc(Nc3ccc(N4CCOCC4)cc3)n2)cc1)[C@@H]1CCCN1
[12]
  Potency: inactive
[13]
  Potency: inactive

## CNC(=O)c1ccccc1Nc1nc(Nc2ccc3c(c2OC)CCC[C@H](N2CCN(CCO)CC2)C3)ncc1Cl
[12]
  Potency: inactive
[13]
  Potency: inactive

Reference: PubChem BioAssay (NCATS)
